We go through 26 compounds from PubChem BioAssay.

Calls of active or inactive are those of the source.
Note: test concentration not given here.

One test is described as follows: JC-1 mitochondrial signal, unstimulated HepG2 cells – cell-based, JC-1 fluorescence, 24 h, 100 nL compound, profiling panel (AID 1167). The settings on record: HepG2 mitochondrial potential, higher = more signal.
As for `COc1ccc([C@H]2C[C@H]3C(Br)=C[C@@H]2C(=O)[C@]32CO2)cc1`, the z-score is -0.262.

`COc1ccc(C(=O)Nc2ccc(CN3C(=O)[C@@]4(O[C@@H](CC(=O)N5CCC[C@H]5CO)[C@H]([Si](C)(C)c5ccc(OC)cc5)[C@H]4C)c4ccccc43)cc2)cc1` returned a z-score of 3.78.

Regarding `COCCOC(=O)N1C(=O)[C@@]2(c3cc(C#CC4=CCCCC4)ccc31)[C@H](C(=O)Nc1nc3ccccc3s1)[C@H]1C(=O)O[C@H](c3ccccc3)[C@H](c3ccccc3)N1[C@@H]2c1ccc(OCCO)cc1`, the z-score is -2.95.

With `C=CCOC(=O)[C@H]1[C@@H]2C(=O)O[C@@H](c3ccccc3)[C@@H](c3ccccc3)N2[C@@H](c2ccc(OCCOC(=O)[C@H]3C[C@H]4C(=O)N5CCC[C@H]5C(=O)N4[C@H]3c3ccc(O)cc3)cc2)[C@]12C(=O)Nc1ccccc12`, the z-score is -1.37.

In the case of `C=C(CCCC)/C(=C/C[C@@H](OC(C)=O)c1ccccc1OCCO)c1cnc2ccccc2c1`, the z-score was 0.749.

Turning to `Cc1ccc(C(C)CC(O)C2C=CC3C(=O)N(c4ccccc4)C(=O)C3N2Nc2ccc([N+](=O)[O-])cc2)o1` (stereo unspecified), the z-score is -0.414.

The next test is described as follows: JC-1 mitochondrial signal, unstimulated adipocytes – cell-based, JC-1 fluorescence, 3T3-L1 adipocytes, 24 h, 100 nL compound, profiling panel (AID 1168). The following applies: JC-1 mitochondrial fluorescence, higher = more signal, called active from +8 up or from −8 down.
Consider `COC(=O)c1c(CC[C@@H](CO)NC(=O)N2CCC[C@H]2Cn2cc(-c3ccccn3)nn2)oc(C(C)=O)c1C(=O)OC`, for which the z-score is -0.922 (inactive).

With `CCN(CC)c1ccc(N2CC=CC34O[C@@H]5/C=C\CCCOC(=O)C5[C@H]3C(=O)N(CCO)[C@@H]4C2=O)cc1` (stereo partly specified), the z-score was -0.381 (inactive).

Take `CCOC(=O)C1=CCC(c2ccccc2)N(S(=O)(=O)CC[Si](C)(C)C)C1` (stereo unspecified): the z-score is -0.0119 (inactive).

With `NCCCCCNC(=O)[C@@H]1C[C@@H]2C(=O)NCC(=O)N2[C@@H]1c1ccc(O)cc1`, the z-score is 0.114 (inactive).

Consider `CC(C)(C)OC(=O)CC[C@]1(C(=O)O)N=C(c2ccc(OCCCO)cc2)O[C@H]1c1ccccc1N=[N+]=[N-]`, for which the z-score was 0.328 (inactive).

`O=C1C2C=CC(C(O)C(c3ccccc3)c3ccccc3)N(n3cnnc3)C2C(=O)N1Cc1ccccc1` (stereo unspecified): the z-score is -1.26 (inactive).

In the case of `COc1ccc([Si](C)(C)[C@H]2[C@H](CCn3cc([C@H](O)c4ccccc4)nn3)O[C@@]3(C(=O)N(Cc4cccc(N5CCOC5=O)c4)c4ccccc43)[C@@H]2C)cc1`, the z-score was -0.537 (inactive).

Take `COCCOC(=O)N1C(=O)[C@@]2(c3cc(C#Cc4ccc(OC)cc4)ccc31)[C@H](C(N)=O)[C@H]1C(=O)O[C@H](c3ccccc3)[C@H](c3ccccc3)N1[C@@H]2c1ccccc1OCCO`: the z-score was 2.99 (inactive).

In the case of `CC(CO)N1C(=O)[C@@H]2C3C(=O)OCCC/C=C\[C@H]3OC23C=CCN(c2ccc4ccccc4c2)C(=O)[C@@H]13` (stereo partly specified), the z-score was -0.373 (inactive).

For `O=C1NC(=O)C2C1C=CC(C(O)C(c1ccccc1)c1ccccc1)N2Nc1ccc(Cl)cc1Cl` (stereo unspecified), the z-score is -0.283 (inactive).

As for `CC(=O)n1cc(C(O)C2C=CC3C(=O)N(C)C(=O)C3N2Nc2ccccc2)c2ccccc21` (stereo unspecified), the z-score is -0.454 (inactive).

On to `CC(C)C[C@@H]1NC(=O)[C@H]2C[C@@H](C(=O)NCCCCCCN(C)C)[C@@H](c3ccc(O)cc3)N2C1=O`, for which the z-score is 0.186 (inactive).

Take `CCN(CC)c1ccc(N2CC=CC34O[C@@H]5/C=C\CCC(C)OC(=O)C5[C@H]3C(=O)N(C(CO)C(C)C)[C@@H]4C2=O)cc1` (stereo partly specified): the z-score was -0.118 (inactive).

On to `C=CCNC(=O)[C@H]1[C@@H]2C(=O)O[C@@H](c3ccccc3)[C@@H](c3ccccc3)N2[C@@H](c2ccccc2OCCO)[C@]12C(=O)Nc1ccc(C#CC3=CCCCC3)cc12`, for which the z-score was 2.75 (inactive).

Regarding `CCOC(=O)[C@H]1C/C=C/C[C@H](C(=O)OCC)C(=O)O[C@H]2[C@@H](OC)O[C@H](CO)[C@@H](OC(=O)Nc3cccc(F)c3)[C@@H]2OC1=O`, the z-score was 1.84 (inactive).

As for `CCCC[C@H]1OB(O)C[C@H]2C1=C(COc1ccccc1)C[C@H]1C(=O)N(C)C(=O)[C@H]12`, the z-score is 0.468 (inactive).

As for `OC([C@@H]1CC(c2ccccc2)=NO1)[C@H]1CC(c2ccccc2)=NO1` (stereo partly specified), the z-score is 0.635 (inactive).

Regarding `CN(C)C(=O)[C@]1(Cc2ccccc2N=[N+]=[N-])N=C(c2ccc(OCCCO)cc2)O[C@@H]1c1ccccc1`, the z-score was 0.6 (inactive).

With `CCCCCN1CC=CC23O[C@@H]4/C=C\CCCOC(=O)C4[C@H]2C(=O)N(CCCO)[C@@H]3C1=O` (stereo partly specified), the z-score was -0.0755 (inactive).

For the compound `CC(C)[C@@H](CO)NC(=O)[C@H]1[C@@H](c2ccccc2)N(c2ccccc2)O[C@@H]1C`, the z-score was 0.392 (inactive).
